Only some compounds are listed: those with a hit (about 3.4% of all), similar ones and a draw of the others.
AI-2 QS mod: modulators of Vibrio harveyi AI-2 quorum sensing system. Vibrio harveyi JMH597 AI-2 luminescence/OD600 ratio, 9 h; active compounds read low; strain lacks LuxN and CqsS sensors; 0 = neutral-control median. actives 0.4% (n = 300,000). activity change, % at 7.5 µM. AID 2094; in the data active means activity change below about -75%, passing the limit was not always enough;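 further: luminescence divided by OD600 gain over 9 h not by final OD600 alone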
HSP90 inh: HSP90 refolding inhibition in rabbit reticulocyte lysate | inhibition, % at 5.6 µM | actives 0.91% (n = 290,000) | luciferase refolding luminescence, 3 h;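 active means inhibition above the screen-wide mean plus 3 SD, computed separately per campaign, cut at about 16% in these data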;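 further: 0% = DMSO wells and 100% = 60 µM geldanamycin wells; inhibitors lower the luminescence because luciferase stays unfolded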
FXN GAA850 act: activators of GAA850 frataxin (FXN) promoter; HEK293 lucGAA850 FXN promoter luciferase reporter, 24 h; percent of 10 µM SAHA response; actives 0.56% (n = 360,000); activation, % at 6 µM;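 active means activation above the average of all compounds screened plus 3 SD, cutoff fixed separately per campaign, cut at about 7.5% in these data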;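 further: 0% = DMSO wells and 100% = 10 µM SAHA wells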
SMARCA2 activ: SMARCA2 function activation, primary screen; MG213 cells, MMTV-luciferase reporter, dexamethasone, overnight; activation, % at 9.1 µM; actives 1% (n = 370,000); in the data active means activation above about 7.8%;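 further: 0% = vehicle wells and 100% = reference activator wells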
HSF1 inh: HSF1 inhibition. NIH3T3-HGL HSE-luciferase, MG132-induced, luminescence 8 h; active compounds read low. activity change, negative = inhibition, % at 7.5 µM (by protocol). actives 0.77% (n = 300,000);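 active means more than half of replicate wells show activity change below -50%, luminescence cut by over half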;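 further: luciferase reports HSF-1 transcriptional activity via heat shock element; 0% = median of DMSO wells and -100% = zero luminescence signal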
PG9 binder: binds the HIV-1 gp120 antibody PG9. TR-FRET gp120-PG9 antibody binding. inhibition, % at 6.7 µM. actives 0.43% (n = 360,000). AID 624416; in the data active means inhibition above about 8.5%
Numbers without * were called inactive; / = no result shown.

SMILES	AI-2 QS mod	HSP90 inh	FXN GAA850 act	SMARCA2 activ	HSF1 inh	PG9 binder
CC(C)C[C@H]1N=C(c2ccccc2)c2ccccc2N(CC(=O)NC(C)(C)C)C1=O	/	/	/	-4	/	/
COc1cc(Br)cc(CN2CCN(C)CC2)c1O	12	-5	0	/	/	/
Cc1ccccc1[N+](=O)[O-]	/	/	-1	-2	/	-2
CCc1ccc(N2C(=O)NC(=O)/C(=C\c3cccn3CCOc3ccc(C(C)C)cc3)C2=O)cc1	12	31*	2	2	8	0
CN(C)c1ccc(/C=C/[N+](=O)[O-])cc1	-9	6	4	-3	11	-24
C=CCn1c(O)c(C(C)=NC2CC2)c(=O)[nH]c1=O	11	-3	-1	-4	5	0
N[C@@H]1CCCC[C@H]1N.O=C(O)C(=O)O.[Pt]	2	/	/	/	-5	/
Cc1cc(N2CCCC2)ccc1C=C(C#N)C#N	23	2	0	-5	-7	-1
Cc1ccc2c(c1)N(C(=O)CCC(=O)N1CCC3(CC1)OCCO3)CCO2	14	-3	0	-1	-51*	0
NC(=O)c1cn(C2OC(CO)C(O)C2O)c2ncnc(N)c12 (configuration not stated)	32	2	-11	-13	-66*	-1
O=c1[nH]c(=O)n(-c2ccc(Cl)cc2)c(O)c1C=Nc1ccc(S(=O)(=O)Nc2nccs2)cc1	-78*	-2	-2	-3	8	-4
COc1ccc(Br)cc1CN1CCN(CCO)CC1	21	2	0	5	-87*	-4
N#CC(C#N)=Cc1ccc(C=C(C#N)C#N)cc1	/	49*	3	-1	/	-1
COc1ccc(CN2Cc3cc(N4CCCCC4)ccc3-n3nncc3C2)cc1	/	/	/	7	/	-2
CC(=O)Nc1ccccc1C(=O)OCC(=O)c1ccc2ccccc2c1	1	-1	0	-4	22	1
NC(=O)c1c(Br)n(C2OC(CO)C(O)C2O)c2ncnc(N)c12 (configuration not stated)	/	/	-6	-2	/	-1
Cc1cc([N+](=O)[O-])c2ccccc2[n+]1[O-]	2	4	-12	/	-78*	/
CCn1nc(-c2ccccc2)nc2c(=O)n(C)c(=O)nc1-2	-93*	83*	-6	/	/	/
COC(=O)C(O)(c1ccc(NC(=O)Oc2ccccc2)cc1)C(F)(F)F (configuration not stated)	-76*	-4	0	-3	-10	1
N#CC(c1cccnc1)N1CCOCC1 (configuration not stated)	17	16*	1	-1	-1	2
COC(=O)C(O)(c1ccc(NC(=S)NC(=O)c2ccccc2)cc1)C(F)(F)F (configuration not stated)	23	-1	1	1	-26	-2
C=CCn1c(O)c(C(C)=NC2CCN(Cc3ccccc3)CC2)c(=O)[nH]c1=O	10	-1	0	-2	-88*	-1
COc1ccc(CN2CC=C(c3ccc(F)cc3)CC2)cc1Br	-4	3	-1	2	-68*	-3
C/C(=C\c1ccc(N(C)C)cc1)[N+](=O)[O-]	-91*	4	-6	-3	36	-8
Nc1ccccc1C(=O)OCC(=O)c1ccc2c(c1)OCCO2	12	1	1	1	-57*	4
SMILES	AI-2 QS mod	HSP90 inh	FXN GAA850 act	SMARCA2 activ	HSF1 inh	PG9 binder
O=[N+]([O-])c1ccc(N2CCCC2)c2ncccc12	-13	6	2	-2	-7	-3
COc1cccc(C)c1NC1=NCCO1	/	/	-1	-2	/	0
CNc1cc(Cl)c2nonc2c1[N+](=O)[O-]	-90*	4	-10	-13	113	2
CNC(=O)Oc1cccc(-c2cn3cc(Cl)ccc3n2)c1	19	49*	4	4	29	1
COC(=O)C1=C(c2ccc(OCc3ccccc3)cc2)C[C@@H]2CC[C@H]1N2C(=O)NCc1ccc2c(c1)OCO2	/	/	-12	-4	/	1
CCN(CC)c1ccc(CN2CC=C(c3ccc(F)cc3)CC2)cc1	-7	-4	-1	0	3	2
O=C(NCCN1CCC2(CC1)C(=O)NCN2c1ccccc1)c1ccc(F)cc1	/	/	/	-3	/	-1
CC1CN(c2ccc([N+](=O)[O-])c3cccnc23)CC(C)N1 (configuration not stated)	13	-2	9.6*	0	3	-1

Assay outcomes as filed in PubChem.
